Experimental data: PubChem BioAssay (NCI)
The panel holds about 83,000 compounds, 20% with a hit somewhere; the sample as a whole holds those more often.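 Step 1: grow cells in 96-well plates. Step 2: add test compound at a single concentration. Step 3: incubate 48 h. Step 4: record percent growth.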 Values without a mark were called inactive. The source made the active and inactive calls. The calls were made as follows: active = growth percent below 10; inactive = the rest.

The compounds below were run on SN12C renal (assay: NCI-60 one-dose screen, 48 h (100 = growth as untreated, 0 = no growth, -100 = all killed)). Conditions: 10 µM unless noted.

**Q.** For COc1ccc(/C=C/C(c2cc(OC)c(OC)c(OC)c2)n2cncn2)cc1O (configuration not stated), which growth is on record?
**A.** 49.6%

**Q.** How did the growth turn out when COc1ccc(-c2cn(Cc3cc4ccccc4s3)nn2)cc1OCCN1CCCCC1 was run?
**A.** 81.6%

**Q.** Which growth does the source give for COc1ccc(-c2nc3c(c(-c4ccc(Cl)cc4)nn3-c3ccccc3)c(-c3ccccc3)c2C#N)cc1 here?
**A.** 105%

**Q.** How did the growth turn out when COc1ccc2c(c1)CC[C@@H]1[C@@H]2CC[C@]2(C)C3C(=CC(COC(C)=O)C4C(=O)N(c5ccc(Cl)cc5)C(=O)C43)C[C@@H]12 (some centres not stated) was run?
**A.** 101%

**Q.** How did the growth turn out when COc1cc(/C=C/C(=O)N2CCN(C(=O)c3cc(OC)c(OC)c(OC)c3)CC2)ccc1OCCCOc1cc2c(cc1OC)C(=O)N1CCC[C@H]1C=N2 was run?
**A.** 13.9%

**Q.** Which growth does the source give for CSc1nc2ccc(C)cc2cc1/C=C1/C=C(c2ccccc2)NC1=O here?
**A.** 32.6%

**Q.** With Cc1ccc2c(c1)sc1nc(-c3c[nH]c4ccccc34)c(Nc3ccccc3)n12 as the compound, how does the growth read?
**A.** 102%

**Q.** How did the growth turn out when N=C(N)c1ccc(-c2ccc(-c3ccccc3)o2)o1 was run?
**A.** 39%

**Q.** For CN1C(=O)N2CN3CCCN(C3)CN3C(=S)NC1C23 (configuration not stated), which growth is on record?
**A.** 97.7%

**Q.** Clc1ccc(-c2cc(-c3ccccc3)nc(N3CCN(CCCNc4ccnc5cc(Cl)ccc45)CC3)n2)cc1 was tested. Which growth did it give?
**A.** -90.2% (active)

**Q.** How did the growth turn out when COc1cc(/C=C/c2cc(/C=C/c3ccc(O)c(OC)c3)n(C(=O)Nc3ccc(Cl)cc3)n2)ccc1O was run?
**A.** 9% (active)

**Q.** N#Cc1c(-c2ccccc2)nc2c(c(-c3ccc(Cl)cc3)nn2-c2ccccc2)c1-c1ccc([N+](=O)[O-])cc1 was tested. Which growth did it give?
**A.** 105%
